{
  "source": "paper PMC5540273",
  "about": "(PLoS ONE, 2017);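 note: KINOMEscan kinase panel screen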",
  "data": [
    {"system": "FRK", "details": "concentration: 1 μM, replicates: in singlicate; n = 1", "units": {"%Inh": "%"}, "values": [
      {"smiles": "C[C@@H]1CC[C@H](C(=O)NC2CCCCC2)CN1c1cc(-c2ccc3c(N)n[nH]c3c2)nc(N)n1", "note": "[GSK2291363]", "%Inh": 19},
      {"smiles": "Cc1nc(N(C)[C@H]2CN(C(=O)CC#N)CC[C@H]2C)c2cc[nH]c2n1", "%Inh": 0},
      {"smiles": "Nc1nccc2scc(-c3ccc4c(c3)CCN4C(=O)Cc3ccccc3)c12", "note": "[GSK2576924]", "%Inh": 0},
      {"smiles": "COc1cc(OC)cc(-c2cc3cnc(N)nc3nc2NC(=O)NC(C)(C)C)c1", "%Inh": 0},
      {"smiles": "O=C(Nc1n[nH]c2cc(-c3ccccc3F)ccc12)C1CC1", "note": "[SB-733371]", "%Inh": 0},
      {"smiles": "CCCNC(=O)Nc1ccc(Oc2ncnc3ccn(C)c23)cc1", "%Inh": 0},
      {"smiles": "COc1cc2ncn(-c3cc(OCc4ccncc4Br)c(C(N)=O)s3)c2cc1OC", "note": "[GW854278]", "%Inh": 8},
      {"smiles": "Cc1nn2c(=O)cc(N3CCOCC3)nc2n1Cc1cccc(Cl)c1Cl", "note": "[GSK2342769]", "%Inh": 0},
      {"smiles": "Cc1c(Cn2c(C)nn3c(=O)cc(N4CCO[C@H](C)C4)nc23)cccc1C(F)(F)F", "note": "[GSK2373690]", "%Inh": 35},
      {"smiles": "COc1cc2nccc(Nc3ccc(OCc4ccc(NC(C)=O)cc4)cc3)c2cc1OC.Cl", "note": "[GW440135]", "%Inh": 7},
      {"smiles": "Cc1cccc(-c2nc(Nc3ccc4c(cnn4C)c3)c3ccccc3n2)n1", "note": "[GW876731]", "%Inh": 13},
      {"smiles": "CCCC(=O)Nc1n[nH]c2ncc(-c3cccc4ccccc34)cc12", "note": "[SB-642057]", "%Inh": 0},
      {"smiles": "FC(F)(F)c1ccc(-c2ncn(CCCN3CCOCC3)c2-c2ccncc2)cc1", "note": "[SB-217780]", "%Inh": 12},
      {"smiles": "OCCCNc1nccc(-c2c(-c3cccc(C(F)(F)F)c3)nn3cc(C(F)(F)F)ccc23)n1", "note": "[GW630813]", "%Inh": 0},
      {"smiles": "COc1cc(Nc2nccc(N3CCC(NC(=O)C4COc5ccccc5O4)C3)n2)cc(OC)c1OC", "note": "(stereo not shown) [GSK1379761]", "%Inh": 3},
      {"smiles": "CCc1ccc(-c2ccc3c(c2)-c2nn(C)cc2S(=O)(=O)N3C)cc1", "%Inh": 0},
      {"smiles": "COc1cc(Nc2nccc(N3CCC(NC(=O)C(C)c4ccc(Cl)cc4)C3)n2)cc(OC)c1OC", "note": "(stereo not shown) [GSK1379757]", "%Inh": 0},
      {"smiles": "CCS(=O)c1ccc(-c2coc3ccc(-c4nnc(C)o4)cc23)cc1", "note": "(stereo not shown)", "%Inh": 5},
      {"smiles": "O=C1NC(=O)C(c2ccccc2)=C1Nc1cccc(O)c1", "note": "[SB-390534]", "%Inh": 0},
      {"smiles": "COc1cccc(-n2cnc3c(N)ncnc32)c1", "note": "[SKF-97416]", "%Inh": 0},
      {"smiles": "COc1cc2ncn(-c3cc(OCc4ccncc4)c(C(N)=O)s3)c2cc1OC", "note": "[GSK336313]", "%Inh": 0},
      {"smiles": "COC(=O)c1c(-c2ccccc2)c2cc(Br)ccc2c(=O)n1Cc1ccc(S(C)(=O)=O)cc1", "%Inh": 1},
      {"smiles": "Nc1ncnc2c1ncn2-c1cccc(F)c1", "note": "[SKF-97560]", "%Inh": 0},
      {"smiles": "Nc1n[nH]c2nnc(-c3ccccc3)c(-c3ccccc3)c12", "note": "[GW554060]", "%Inh": 5},
      {"smiles": "Cc1ccc(-c2ccc3c(ccc4sc5c(c43)NC[C@@H](C)N=C5N(C)C)n2)cn1", "%Inh": 0},
      {"smiles": "COc1cc2ncn(-c3cc(OCc4ccc(S(C)(=O)=O)cc4)c(C(N)=O)s3)c2cc1OC", "note": "[GW869979]", "%Inh": 0},
      {"smiles": "Cl.NS(=O)(=O)c1cccc(Nc2cc(-c3ccc(F)cc3)n[nH]2)c1", "note": "[GW824645]", "%Inh": 0},
      {"smiles": "COc1cccc(C2=C(N(C)c3ccccc3)C(=O)NC2=O)c1", "note": "[SB-334865]", "%Inh": 5},
      {"smiles": "CCn1c(-c2ccoc2)nc2cnccc21", "note": "[SB-733887]", "%Inh": 0},
      {"smiles": "COc1cc2nccc(Nc3cccc(Oc4ccccc4)c3)c2cc1OC.Cl", "note": "[GW284543]", "%Inh": 0},
      {"smiles": "CCC(=O)c1c(-c2ccccc2)c2cc(Cl)ccc2c(=O)n1Cc1cc(S(C)(=O)=O)n(CC(N)=O)n1", "%Inh": 0},
      {"smiles": "CCn1c(-c2nonc2N)nc2ccccc21", "note": "[SB-693162/GW549034]", "%Inh": 0},
      {"smiles": "CN(C)c1cc(-c2ccc3c(N)n[nH]c3c2)nc(N)n1", "note": "[GSK2219329]", "%Inh": 0},
      {"smiles": "Cc1ccccc1COc1cc(-n2cnc3cc(Cl)ccc32)sc1C(N)=O", "note": "[GW813349]", "%Inh": 0},
      {"smiles": "Cl.c1ccc(Cn2cnc3cc(Nc4ncnc5ccccc45)ccc32)cc1", "note": "[GW272142]", "%Inh": 0},
      {"smiles": "Nc1ncnc2c1ncn2-c1cccc2ccccc12", "note": "[SKF-97184]", "%Inh": 0},
      {"smiles": "COc1ccc(CNC(=O)NC2CCN(c3ccnc(Nc4ccc(F)cc4)n3)C2)cc1", "note": "(stereo not shown) [GSK1379706]", "%Inh": 14}
    ]}
  ]
}
